Screens as filed in PubChem BioAssay.
PME-1 inh – blocks human protein phosphatase methylesterase 1; inhibition, % at 5.9 µM; AID 2130; actives 0.53% (n = 320,000); recombinant PME-1, FP-Rh probe fluorescence polarization; Q9Y570;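 active = inhibition above the campaign mean of all compounds plus 3 SD, cut at about 26% in these data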;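 note: competitive labeling of PME-1 active site by serine hydrolase directed probe; 0% = PME-1 with DMSO and 100% = wells lacking PME-1 enzyme; inhibitors block probe labeling so polarization falls and inhibition rises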
PAFAH1B2 inh – inhibitors of human PAFAH1B2. recombinant PAFAH1B2, FP-rhodamine activity probe, fluorescence polarization. inhibition, % at 3.39 µM. actives 1.2% (n = 340,000);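 active = inhibition above the mean of all tested compounds plus 3 SD, cut at about 24% in these data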;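 note: 0% = enzyme with DMSO and 100% = wells lacking PAFAH1B2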
Target sequence (P68402 whole entry, looked up): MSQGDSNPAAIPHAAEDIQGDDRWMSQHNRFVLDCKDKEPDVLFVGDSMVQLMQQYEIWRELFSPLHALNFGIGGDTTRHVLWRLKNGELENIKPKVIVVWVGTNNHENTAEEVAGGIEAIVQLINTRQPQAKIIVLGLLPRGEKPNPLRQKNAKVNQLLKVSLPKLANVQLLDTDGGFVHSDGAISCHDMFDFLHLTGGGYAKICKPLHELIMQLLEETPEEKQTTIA
PAFAH1B3 FP inh – inhibitors of human PAFAH1B3; recombinant PAFAH1B3, FP-rhodamine probe, fluorescence polarization; actives 0.28% (n = 340,000); inhibition, % at 3.39 µM; Q15102;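 active = inhibition above the screen-wide average of all tested compounds plus 3 SD, cut at about 25% in these data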;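 note: 0% = enzyme with DMSO only and 100% = wells lacking PAFAH1B3 protein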
Target sequence (Q15102 whole entry, looked up): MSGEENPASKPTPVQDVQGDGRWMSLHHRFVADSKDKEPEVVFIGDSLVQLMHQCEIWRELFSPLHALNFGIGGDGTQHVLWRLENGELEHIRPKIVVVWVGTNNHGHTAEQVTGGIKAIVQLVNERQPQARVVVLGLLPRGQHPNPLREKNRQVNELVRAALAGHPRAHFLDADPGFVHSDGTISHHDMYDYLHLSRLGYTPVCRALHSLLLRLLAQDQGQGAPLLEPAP
PAFAH2 FP inh – inhibitors of human PAFAH2. Q99487. recombinant PAFAH2, FP-rhodamine activity probe, fluorescence polarization. inhibition, % at 3.39 µM. actives 0.99% (n = 340,000). AID 492956;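 active = inhibition above the mean over all tested compounds plus 3 SD, cut at about 30% in these data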;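 note: inhibitors block probe labeling of enzyme so polarization drops; 0% = enzyme with DMSO and 100% = wells lacking PAFAH2 protein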
pPAFAH FP inh – pPAFAH (human) enzyme inhibition; Q13093; recombinant pPAFAH, FP-rhodamine probe fluorescence polarization; inhibition, % at 3.39 µM; actives 1.5% (n = 330,000); AID 463082;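 active = inhibition above the mean inhibition across the screen plus 3 SD, cut at about 25% in these data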;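 note: inhibitors block binding of the rhodamine activity-based probe so polarization drops; 0% = enzyme with DMSO and 100% = wells lacking pPAFAH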
Fam108B counter – Fam108B inhibition, counter-screen for RBBP9 inhibitors; recombinant Fam108B, FP-Rh probe fluorescence polarization; inhibition, % at 9.51 µM; actives 0.33% (n = 300,000);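 active = inhibition above the screen mean inhibition plus 3 SD, computed separately per campaign, cut at about 18% in these data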;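 note: inhibitors lower polarization as less probe binds the enzyme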
An asterisk follows results filed as active; · = not tested or not shown. The list is not random: actives were taken first. Their share in the collection is about 2.8%.

SMILES	PME-1 inh	PAFAH1B2 inh	PAFAH1B3 FP inh	PAFAH2 FP inh	pPAFAH FP inh	Fam108B counter
O=c1c2[nH]c3ccccc3c2ncn1CCC1=CCCCC1	1	-2	0	1	2	1
O=C(Nc1ccc(Cl)cc1)Nc1ccccc1NS(=O)(=O)c1cccs1	-2	26*	10	1	17	4
COc1cccc(NC(=O)c2cccc(C)c2[N+](=O)[O-])c1	-2	-3	-1	-9	-1	-2
Brc1ccc(CSc2nccn2-c2ccccc2)cc1	8	24*	5	13	0	3
CCCNCC(O)COc1ccccc1C(=O)CCc1ccccc1 (centres undefined)	1	-1	2	1	-2	-2
Cc1cc(C(=O)N/N=C2\CCCC(=O)C2)c(C)o1	·	1	5	-4	·	·
COC/C=C/C1=CC2=CC(=O)C(C)(OC(=O)c3cnc4ccccc4n3)C(=O)C2=CN1c1ccc(OC)cc1 (centres undefined)	7	4	7	14	19	3
Cc1nc(SCc2ccc(Br)cc2)[nH]c(=O)c1C	-1	74*	0	-18	34*	0
Cc1ccc(S(=O)(=O)N2[C@@H](c3ccc(Br)cc3)C(C(=O)O)=CC[C@H]2c2ccc(C(C)C)cc2)cc1	·	89*	-2	15	16	·
COc1cccc(CC(=O)OCC(=O)N(C)CC(=O)Nc2ccccc2Cl)c1	6	8	1	1	2	·
CCCn1c(N)c(C(=O)CN(C)CC(=O)Nc2ccccc2CC)c(=O)[nH]c1=O	33*	-1	3	-7	2	·
Cc1ccc(SC/C(O)=C(\C#N)c2nc3ccccc3s2)cc1	6	29*	5	24	24	10
NC(=O)c1ccc(Oc2ccc(Cl)c3ccccc23)c([N+](=O)[O-])c1	9	0	-3	1	34*	10
O=C(NCc1cc(C(F)(F)F)cc(C(F)(F)F)c1)C1CC(c2c(Cl)cccc2Cl)=NO1 (centres undefined)	-9	3	-6	-5	3	-2
COc1cc(OC)cc(C(=O)N2CCC(C(=O)NCCc3ccccc3)CC2)c1	3	9	3	7	-3	8
O=C(O)CN1C(=O)C2C3CC(C2C1=O)C1C(c2ccc(Cl)cc2)c2sc(=O)[nH]c2SC31 (centres undefined)	1	47*	6	5	2	2
COc1ccc(/C=C/C(=O)OCC(=O)N(C)CC(=O)Nc2ccc(C)cc2)c(OC)c1	·	7	6	11	4	·
O=C(c1cncc(Br)c1)N1CCN(S(=O)(=O)c2ccc(Cl)cc2)CC1	-2	25*	12	7	3	0
N#CCCN(C(=O)COC(=O)Cc1ccc(Br)cc1)c1ccccc1	9	27*	12	2	15	1
Cc1cc(S(=O)(=O)N2CCOCC2)c(C)s1	-2	0	0	8	3	-1
Oc1ccc(-c2cnc(-c3ccc(O)cc3)nc2)cc1	36*	6	0	-2	4	-7
Nc1nc(-c2ccc(F)cc2)cs1	4	55*	-2	-11	-2	8
C=CCSc1nc(=O)n2ccc(C)cc2n1	0	-3	3	15	27*	0
Cc1ccc(C(=O)NNc2cc(N3CCCC3)nc(N3CCCC3)n2)cc1	-2	·	·	·	32*	2
O=C(COC(=O)Cc1ccccc1F)Nc1ccc(SC(F)F)cc1	-12	0	3	3	26*	1
SMILES	PME-1 inh	PAFAH1B2 inh	PAFAH1B3 FP inh	PAFAH2 FP inh	pPAFAH FP inh	Fam108B counter
N=c1c(S(=O)(=O)c2ccccc2)cc2c(=O)n3ccccc3nc2n1Cc1ccco1	7	2	3	29	26*	-2
Cc1ccc(OCCC(=O)OCC(=O)NC(=O)NCc2ccccc2)cc1	-5	5	-4	2	16	-3
Cc1cc(C)c(S(=O)(=O)c2cccc(C)c2C)c(=O)[nH]1	-2	0	-7	2	0	-4
Cc1c(N=C2C=C(Br)C(=O)C(Br)=C2)c(=O)n(-c2ccccc2)n1C	·	35*	2	16	·	·
COc1cc2c(cc1OC)CN(C(=O)c1cccc(S(=O)(=O)N3CCc4ccccc43)c1)CC2	5	1	4	8	1	·
O=C(CNS(=O)(=O)c1ccc2ccccc2c1)OCc1csc(-c2ccccc2)n1	-4	28*	1	-11	16	-5
O=C(NNc1c2ccccc2nc2ccccc12)c1cccc(O)c1	40*	8	16	16	26*	6
O=C(CSC1=NS(=O)(=O)c2cc(Cl)ccc2N1)NCc1ccccc1	7	13	7	3	3	2
Cc1[nH]nc2c1C(c1ccsc1)C(C#N)=C(N)O2 (centres undefined)	1	11	9	-4	2	2
O=C(NCc1ccccc1)c1ccc2c(=O)n(CC3CCCO3)c(=S)[nH]c2c1 (centres undefined)	-1	6	13	-6	0	0
O=C(Cn1cnc2scc(-c3cccc([N+](=O)[O-])c3)c2c1=O)NCc1ccco1	9	-4	4	18	26*	-3
Cc1ccc(CSCCNS(=O)(=O)c2ccc([N+](=O)[O-])cc2)cc1	-2	25*	-5	3	7	-1
Cc1nc2c(C(=O)NCc3ccccc3Cl)c[nH]n2c(=O)c1Cl	13	-3	1	29	32*	-1
O=C(COC(=O)c1ccc(O)cc1O)Nc1ccc2ccccc2c1	-31	1	1	4	2	·
O=C(C[C@H]1C/C=C\C[C@H](Cc2ccc(F)cc2)C(=O)O[C@@H](c2ccccc2)CNC1=O)N[C@H](CO)Cc1ccccc1	·	11	-9	-5	2	·
CCC(Oc1ccccc1)C(=O)Nc1nnc(S(=O)(=O)N2CCCCC2)s1 (centres undefined)	-2	2	7	12	2	-1
O=C(COC(=O)c1cncc(Br)c1)Nc1ccc2c(c1)OCO2	3	6	6	23	7	1
Cc1nn(-c2ncc(C(F)(F)F)cc2Cl)c(=O)n1-c1c(F)cccc1F	-2	-2	8	7	30*	4
CN(C(=S)NC(=O)C12CC3CC(CC(C3)C1)C2)c1ccc(O)cc1	·	8	13	3	16	·
CC(c1ccccc1)N1CCN(C(=O)CCl)CC1 (centres undefined)	1	9	14	3	1	-2
COc1cc(OC)c(N(C)S(=O)(=O)c2cccc(C(=O)OCC(=O)c3c[nH]c4ccccc34)c2)cc1Cl	-61	-32	-67	-43	-21	-55
Cc1cc(C)cc(N(CC(=O)NCCSCc2ccccc2)S(C)(=O)=O)c1	2	6	-2	8	31*	2
